PubChem BioAssay AID1159580 (chemical genetic matrix, 2015)
Out of some 5,500 compounds screened, about 2,000 (36%) were called active. Not shown: some 18% with an inconclusive outcome. This is one part of the list. Unmarked numbers belong to inactive results. No stated cut-off is given here; in the data, active means normalized growth mostly below about 0.91 (no sharp cut-off); inconclusive means no clear call, values can overlap the other calls; inactive means mostly above about 0.92.

Experiment: chemical genetic growth profiling, strain panel (AID 1159580);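 further: tested at 20 µM; growth read once vehicle control cultures reached saturation at 30 °C; 1 = growth at the plate median or of vehicle wells; lower values mean less growth of the strain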
Settings: S. cerevisiae deletion strains, growth OD

N#CCCCCOc1ccc2c(=O)cc(-c3ccccc3)oc2c1
normalized growth (locus YAR019C, strain CDC15, hits give low values): 0.99 | normalized growth (locus YBL105C, strain PKC1, hits give low values): 0.978 | normalized growth (locus YBR135W, strain CKS1, hits give low values): 0.977 | normalized growth (locus YBR136W, strain MEC1, hits give low values): 0.977 | normalized growth (locus YBR160W, strain CDC28, hits give low values): 0.977 | normalized growth (locus YDL017W, strain CDC7, hits give low values): 0.988 | normalized growth (locus YDL028C, strain MPS1, hits give low values): 0.981 | normalized growth (locus YDL101C, strain DUN1, hits give low values): 0.972 | normalized growth (locus YDL108W, strain KIN28, hits give low values): 0.977 | normalized growth (locus YDL132W, strain cdc53, hits give low values): 0.971 | normalized growth (locus YDL214C, strain PRR2, hits give low values): 0.946 | normalized growth (locus YDR052C, strain DBF4, hits give low values): 0.989 | normalized growth (locus YDR054C, strain cdc34, hits give low values): 0.988 | normalized growth (locus YDR226W, strain ADK1, hits give low values): 0.977 | normalized growth (locus YDR477W, strain SNF1, hits give low values): 0.959 | normalized growth (locus YER123W, strain YCK3, hits give low values): 0.954 | normalized growth (locus YER133W, strain GLC7, hits give low values): 0.972 | normalized growth (locus YFL009W, strain cdc4, hits give low values): 0.979 | normalized growth (locus YFL029C, strain CAK1, hits give low values): 0.989 | normalized growth (locus YFR003C, strain YPI1, hits give low values): 0.981 | normalized growth (locus YFR019W, strain FAB1, hits give low values): 0.961 | normalized growth (locus YFR028C, strain CDC14, hits give low values): 0.974 | normalized growth (locus YGR040W, strain KSS1, hits give low values): 0.94 | normalized growth (locus YGR052W, strain FMP48, hits give low values): 0.972 | normalized growth (locus YGR092W, strain DBF2, hits give low values): 0.938 | normalized growth (locus YHR030C, strain SLT2, hits give low values): 1.08 | normalized growth (locus YHR079C, strain IRE1, hits give low values): 1.08 | normalized growth (locus YHR082C, strain KSP1, hits give low values): 1.07 | normalized growth (locus YHR205W, strain SCH9, hits give low values): 0.976 | normalized growth (locus YIL147C, strain SLN1, hits give low values): 0.974 | normalized growth (locus YJL095W, strain BCK1, hits give low values): 0.933 | normalized growth (locus YJL128C, strain PBS2, hits give low values): 0.938 | normalized growth (locus YJL157C, strain FAR1, hits give low values): 0.971 | normalized growth (locus YJR016C, strain ILV3, hits give low values): 0.967 | normalized growth (locus YJR066W, strain TOR1 (second series), hits give low values): 0.914 | normalized growth (locus YJR066W, strain TOR1, hits give low values): 1.04 | normalized growth (locus YKL048C, strain ELM1, hits give low values): 0.966 | normalized growth (locus YKL067W, strain YNK1, hits give low values): 0.956 | normalized growth (locus YKL101W, strain HSL1, hits give low values): 0.936 | normalized growth (locus YKL193C, strain SDS22, hits give low values): 0.969 | normalized growth (locus YKL203C, strain TOR2, hits give low values): 1.01 | normalized growth (locus YLR113W, strain HOG1, hits give low values): 0.955 | normalized growth (locus YLR133W, strain CKI1, hits give low values): 0.965 | normalized growth (locus YLR403W, strain SFP1, hits give low values): 0.921 | normalized growth (locus YML070W, strain DAK1, hits give low values): 0.956 | normalized growth (locus YMR001C, strain CDC5, hits give low values): 0.978 | normalized growth (locus YMR205C, strain PFK2 (second series), hits give low values): 0.967 | normalized growth (locus YMR277W, strain FCP1, hits give low values): 0.976 | normalized growth (locus YNL006W, strain LST8, hits give low values): 0.987 | normalized growth (locus YNL020C, strain ARK1, hits give low values): 0.956 | normalized growth (locus YNL161W, strain CBK1, hits give low values): 0.98 | normalized growth (locus YNL183C, strain NPR1, hits give low values): 1.02 | normalized growth (locus YNL207W, strain RIO2, hits give low values): 0.965 | normalized growth (locus YNL222W, strain SSU72, hits give low values): 0.982 | normalized growth (locus YNL307C, strain MCK1 (second series), hits give low values): 0.927 | normalized growth (locus YOL078W, strain AVO1, hits give low values): 0.972 | normalized growth (locus YOL136C, strain PFK27, hits give low values): 0.919 | normalized growth (locus YOR061W, strain CKA2, hits give low values): 0.961 | normalized growth (locus YOR119C, strain RIO1, hits give low values): 1.01 | normalized growth (locus YOR231W, strain MKK1, hits give low values): 0.964 | normalized growth (locus YOR329C, strain SCD5, hits give low values): 0.984 | normalized growth (locus YPL031C, strain PHO85, hits give low values): 0.968 | normalized growth (locus YPL153C, strain RAD53, hits give low values): 0.953 | normalized growth (locus YPL204W, strain HRR25, hits give low values): 0.943 | normalized growth (locus YPL209C, strain IPL1, hits give low values): 0.982 | normalized growth (locus YPL256C, strain CLN2, hits give low values): 1.15 [resistant] (active) | normalized growth (locus YPR025C, strain CCL1, hits give low values): 0.982 | normalized growth (locus YPR106W, strain ISR1, hits give low values): 0.983 | normalized growth (locus YPR111W, strain DBF20, hits give low values): 0.961 | normalized growth (strain NNK1, hits give low values): 0.975 | normalized growth (strain TSCII, hits give low values): 0.976
